Assay results published in PubChem BioAssay AID1835 (Johns Hopkins Ion Channel Center, 2009).
Screen size: about 2,400 compounds; about 750 (31%) were called active. The list shows a part of the results. Values without a mark were called inactive.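 Rule for the calls: active = median signal gain over dofetilide-blocked control wells reaching their mean plus 3 SD, so readout 1 at least 0; inactive = the rest.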

molecular target: Voltage-gated inwardly rectifying potassium channel KCNH2 (Homo sapiens) (UniProt Q12809); assay: hERG protection against dofetilide inhibition, confirmation, cell-based, thallium flux, duplicate retest, dofetilide IC70 (AID 1835); details: hERG cell line, FluxOR thallium flux, dofetilide-blocked; at 10 µM; active compounds read high
Sequence (Q12809 whole entry, looked up): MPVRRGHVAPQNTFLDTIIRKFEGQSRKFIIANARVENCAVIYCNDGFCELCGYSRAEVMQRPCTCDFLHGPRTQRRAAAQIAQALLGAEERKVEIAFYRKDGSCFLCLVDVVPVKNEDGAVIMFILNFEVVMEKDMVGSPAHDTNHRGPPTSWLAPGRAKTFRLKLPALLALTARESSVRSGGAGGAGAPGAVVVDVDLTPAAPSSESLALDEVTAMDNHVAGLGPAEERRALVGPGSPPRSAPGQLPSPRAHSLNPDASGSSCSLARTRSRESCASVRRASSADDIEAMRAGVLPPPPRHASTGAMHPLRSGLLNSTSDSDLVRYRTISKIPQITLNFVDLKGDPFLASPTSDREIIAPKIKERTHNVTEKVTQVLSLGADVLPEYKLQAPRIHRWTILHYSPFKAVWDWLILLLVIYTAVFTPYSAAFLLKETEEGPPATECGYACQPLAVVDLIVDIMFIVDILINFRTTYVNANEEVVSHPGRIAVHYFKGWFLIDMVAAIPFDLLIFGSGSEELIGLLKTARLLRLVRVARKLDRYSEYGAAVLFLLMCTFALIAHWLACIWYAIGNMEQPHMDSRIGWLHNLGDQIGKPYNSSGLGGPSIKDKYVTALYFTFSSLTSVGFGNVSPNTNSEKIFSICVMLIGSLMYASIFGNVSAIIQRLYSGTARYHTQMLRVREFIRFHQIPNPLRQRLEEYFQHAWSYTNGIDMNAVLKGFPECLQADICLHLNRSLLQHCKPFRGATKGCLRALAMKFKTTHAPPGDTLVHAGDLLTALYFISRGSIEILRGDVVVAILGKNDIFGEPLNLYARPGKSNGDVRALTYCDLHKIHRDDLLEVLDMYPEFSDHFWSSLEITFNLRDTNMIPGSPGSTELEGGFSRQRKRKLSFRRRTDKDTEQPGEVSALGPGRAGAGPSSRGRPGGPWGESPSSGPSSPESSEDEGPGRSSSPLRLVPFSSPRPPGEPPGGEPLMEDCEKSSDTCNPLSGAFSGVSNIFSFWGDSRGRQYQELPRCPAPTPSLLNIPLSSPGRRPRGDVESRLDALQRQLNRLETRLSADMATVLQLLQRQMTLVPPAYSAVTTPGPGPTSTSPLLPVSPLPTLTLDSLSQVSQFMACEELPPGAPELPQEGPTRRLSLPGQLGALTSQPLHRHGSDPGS

SMILES | activity increase over dofetilide control, less the hit threshold
Cc1csc(NC(=O)c2cn3ccccc3n2)n1 | -12%
CCOC(=O)c1sc(NC(=S)NC(=O)c2ccccc2)nc1C | 36% (active)
O=C(NC(=S)Nc1cccc(Cl)c1N1CCOCC1)c1cccs1 | -5%
O=C(CCc1ccccc1)Nc1nnc(-c2ccccn2)o1 | -12%
COCC1CCCN(C(=O)c2ccc3oc(C(C)C)nc3c2)C1 (centres undefined) | -12%
COCCN1C(=O)C(=O)/C(=C(/O)c2ccc(S(=O)(=O)N3CCOCC3)cc2)C1c1ccc(OC)c(OC)c1 (centres undefined) | -17%
Cn1nc(C(F)(F)F)c(-c2ccc(Br)cc2)c1NC(=O)c1cccnc1 | 6% (active)
COc1ccc(N2CCN(C(=S)NC(=O)c3cccs3)CC2)c([N+](=O)[O-])c1 | 1% (active)
CC(C)(C)NC(=O)C(=O)NNC(=O)c1ccccc1 | -5%
CCN1C(=O)c2cccc3c(S(=O)(=O)NCC4CCCO4)ccc1c23 (centres undefined) | -22%
Cc1nonc1OCCNc1ccc([N+](=O)[O-])cc1 | -2%
O=C(NC1CCCC1)C(c1ccncc1)N(C(=O)Cn1nnc(-c2ccccc2F)n1)c1cccc(F)c1 (centres undefined) | -14%
O=C(COc1ccc(Cl)cc1Cl)NC(=S)Nc1ccccc1C(=O)O | -6%
CCNC(=O)NC1c2ccccc2CSc2ccccc21 (centres undefined) | -19%
CCOC(=O)C1=NN(C(=O)c2ccc(C)cc2)C(O)(c2ccc(Cl)cc2)C1 (centres undefined) | 100% (active)
Cc1nn(-c2ccccc2)c(Cl)c1/C=C1\SC(=S)NC1=O | 51% (active)
Cc1cc(Cl)c(S(N)(=O)=O)cc1OCC(=O)NC1CCCCC1 | -8%
O=C(OCc1ccccc1)/C(=C/c1cccc([N+](=O)[O-])c1)NC(=O)c1ccco1 | -5%
COC(=O)c1ccc(NC(=S)NC(=O)c2cc(-c3ccccc3)nc3ccccc23)cc1 | 11% (active)
CCOC(=O)c1sc(NC(=S)NC(=O)c2cccc(OC)c2)nc1C | 7% (active)
COC(=O)c1ccc(C(=O)NC(=S)Nc2nc3c(s2)CC(C)CC3)cc1 (centres undefined) | -10%
CC(C)OC(=O)c1c2nc3ccccc3nc2n2c1[nH]c(=O)c1ccccc12 | 85% (active)

SMILES | activity increase over dofetilide control, less the hit threshold
COc1cccc(C(=O)NNC(=O)C(=O)Nc2cccc3ccccc23)c1 | 52% (active)
Cc1occc1C(=O)NNC(=S)NC(=O)COc1ccc(Cl)cc1Cl | 100% (active)
CC(=O)c1cc(N2CCC(C(=O)O)CC2)ccc1[N+](=O)[O-] | -22%
CCCCC(=O)Nc1cccc(C(=O)Nc2ccccc2C(=O)O)c1 | -3%
COc1cccc2sc(Nc3nnc(-c4ccc(F)cc4)o3)nc12 | 83% (active)
S=C(NCc1ccccc1)NCc1ccccc1Cl | -9%
CCOC(=O)CN1N=C(/C=C/c2ccc(OC)cc2)CCC1=O | -25%
C=CCN(CC=C)C(=S)NC(=O)c1ccc(C)c(Br)c1 | 100% (active)
Cc1nnc(SCC2=C(C(=O)O)N3C(=O)C(NC(=O)Cn4nc(C(F)F)cc4C)C3SC2)s1 (centres undefined) | -5%
COc1cccc(C(=O)NNC(=O)C(=O)Nc2ccc(OC)cc2OC)c1 | 19% (active)
Nc1cccc2c1C(=O)N(CC(=O)NC13CC4CC(CC(C4)C1)C3)C2=O | -9%
CN(CC(=O)Nc1ccc(Cl)cc1)C(=O)c1cccc(S(=O)(=O)NCc2ccccc2)c1 | -18%
Cc1cccc(C(=O)NNC(=S)NC(=O)c2ccccc2)c1 | -20%
O=C1NCCN1Cc1ccccc1F | -20%
Clc1cccc(OCCCN2CCCC2)c1Cl | 2% (active)
CCCCCC(=O)NNC(=S)NC(=O)c1ccc([N+](=O)[O-])cc1 | -24%
C=CCN(CC=C)C(=S)NC(=O)c1ccc(OC)c(Br)c1 | 48% (active)
O=C1CN(S(=O)(=O)c2ccccc2)CC(=O)N1CCc1ccccc1 | -6%
O=C(O)CNC(=O)c1ccc(NC(=O)/C(=C/c2ccccc2)NC(=O)c2ccco2)cc1 | -13%
O=C(NC(C(=O)c1ccccc1)n1cnccc1=O)c1ccccc1 (centres undefined) | -3%
CC(=O)c1c(C)[nH]c(-c2ccccc2)nc1=S | -4%
COc1cc(/C=C/C(=O)O)ccc1OS(=O)(=O)c1cc(C)ccc1C | -26%

SMILES | activity increase over dofetilide control, less the hit threshold
CCC1(CC)Cc2ccccc2-c2[nH]c(=S)[nH]c(=O)c21 | -6%
COC(=O)c1ccc(NC(=S)NC(=O)c2c(-c3ccccc3)noc2C)cc1 | -15%
COc1ccc(CCNC(=O)c2cc3ccccc3oc2=O)cc1 | -8%
O=C(NC(=S)Nc1ccccc1Cl)c1csnn1 | 79% (active)
CC(C)(C)NC(=O)C(=O)NNC(=O)c1cccc(Br)c1 | 35% (active)
CC1=C(C)CS(=O)N(c2ccc(S(N)(=O)=O)cc2)C1 (centres undefined) | -3%
CCOC(=O)Cc1csc(NC(=S)NC(=O)c2ccc(C)cc2)n1 | -18%
C=CCNC(=S)Nc1sc2c(c1C(=O)OCC)CC(C(C)C)OC2 (centres undefined) | -4%
O=C(c1csc(Nc2ccccc2Cl)n1)N1CCCC1 | 6% (active)
COCCCNC(=O)CCc1nnc(Cc2ccc(-c3ccccc3)cc2)o1 | -16%
O=C1c2cccc3cccc(c23)C(=O)C1(O)O | -24%
O=C(/C=C/Nc1ccccc1)C(F)(F)F | -14%
Cc1nc(Oc2ccc(Cl)cc2)c2oc3ccccc3c2n1 | -9%
O=C(Nc1nc(-c2ccccc2)c(-c2ccccc2)o1)c1ccc(F)cc1 | 17% (active)
CCOc1ccccc1NC(=O)C(=O)CC(=O)c1cccc(OC)c1 | 7% (active)
COc1ccc(C(=O)CC(=O)C(=O)Nc2ccccc2OC)cc1 | 2% (active)
COc1ccc(Cc2c(O)nc(SCC(=O)NC(C)(C)C)[nH]c2=O)cc1 | -17%
Cc1ccc(C(=O)Sc2cccccc2=O)cc1 | 8% (active)
CCCCCCc1c(O)nc(SCC(=O)O)[nH]c1=O | -16%
COc1ccc2nc(NC(=S)NC(=O)c3ccco3)sc2c1 | 2% (active)
